Experimental data from PubChem BioAssay (NCI).
The panel holds about 83,000 compounds, 20% with a hit somewhere; the sample as a whole holds those more often.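 Cells were grown in 96-well plates and exposed to the test compound at a single concentration for 48 hours; results are reported as percent growth, with values below 10 considered active.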 A number with no mark means an inactive call. Activity calls are given as the source filed them.

Key:
Assay in all cases: NCI-60 one-dose screen, 48 h (100 = growth as untreated, 0 = no growth, -100 = all killed)
Settings in all cases: 10 µM unless noted
DU-145 prostate = system: DU-145 prostate
K-562 leukemia = system: K-562 leukemia
MALME-3M melanoma = system: MALME-3M melanoma
MDA-MB-231 breast = system: MDA-MB-231 breast
RXF 393 renal = system: RXF 393 renal
SF-268 CNS = system: SF-268 CNS
SF-295 CNS = system: SF-295 CNS
SF-539 CNS = system: SF-539 CNS
UACC-257 melanoma = system: UACC-257 melanoma
M14 melanoma = system: M14 melanoma
HCT-15 colon = system: HCT-15 colon
HT29 colon = system: HT29 colon
SNB-19 CNS = system: SNB-19 CNS
U251 CNS = system: U251 CNS
PC-3 prostate = system: PC-3 prostate
SK-MEL-5 melanoma = system: SK-MEL-5 melanoma
UACC-62 melanoma = system: UACC-62 melanoma
LOX IMVI melanoma = system: LOX IMVI melanoma
SK-MEL-28 melanoma = system: SK-MEL-28 melanoma
SNB-75 CNS = system: SNB-75 CNS

| SMILES | growth (DU-145 prostate) | growth (K-562 leukemia) | growth (MALME-3M melanoma) | growth (MDA-MB-231 breast) | growth (RXF 393 renal) | growth (SF-268 CNS) [%] | growth (SF-295 CNS) [%] | growth (SF-539 CNS) | growth (UACC-257 melanoma) | growth (M14 melanoma) [%] | growth (HCT-15 colon) [%] | growth (HT29 colon) | growth (SNB-19 CNS) [%] | growth (U251 CNS) [%] | growth (PC-3 prostate) [%] | growth (SK-MEL-5 melanoma) | growth (UACC-62 melanoma) [%] | growth (LOX IMVI melanoma) | growth (SK-MEL-28 melanoma) [%] | growth (SNB-75 CNS) [%] |
| --- | --- | --- | --- | --- | --- | --- | --- | --- | --- | --- | --- | --- | --- | --- | --- | --- | --- | --- | --- | --- |
| COc1ccc(S(=O)(=O)NCCCNc2nccc(-c3c(-c4cccc(N)c4)nc4sccn34)n2)cc1 | 92.1% | 69.7% | 103% | -61.7% (active) | 96.1% | 87.6 | 102 | 101% | 113% | 80.8 | 89.2 | 59.7% | 110 | 106 | 81.4 | 81.3% | 53 | 96.4% | 93.1 | – |
| COc1cc2c(=O)n(CC3CCCCC3)c3c4cc[nH]c4ncc3c2cc1OC | 50.3% | 5.36% (active) | 65.9% | 25.5% | -4.27% (active) | 28.8 | 42.9 | -7.56% (active) | 84.9% | 49.2 | 32.1 | 32% | 57.5 | 30.3 | 43.4 | 39.3% | 74.4 | 12.3% | 77.8 | – |
| CCOC(=O)Cc1cnn(C)c1NC(=O)c1ccc(Cl)cc1NC(C)=O | 110% | 103% | 105% | 112% | 115% | 98.7 | 101 | 101% | 105% | 101 | 110 | 110% | – | 111 | 94.6 | – | 99.7 | 107% | 130 | 76 |
| O=C(CN1CCN(c2cc3c(cc2F)c(=O)c(C(=O)O)cn3C2CC2)CC1)Nc1cc(=O)[nH]c(=O)[nH]1 | 112% | 103% | 95.3% | 102% | 94.4% | 100 | 86.8 | 96.6% | 103% | 89.2 | 96.1 | 102% | 97.4 | 106 | 99 | 98.9% | 96 | 101% | 101 | – |
| C=C1CC2(OC1=O)C(=O)Nc1ccccc12 (stereo unspecified) | 43% | 21.8% | 12.4% | 65.6% | -13.3% (active) | 98 | 96 | 47.3% | 71.9% | 59.1 | 23 | 42.7% | 88.3 | 91.2 | 73.6 | 81.2% | 72.9 | 35.3% | 63.8 | – |
| COc1ccccc1/C=C(/C(=O)c1ccccc1)c1ccccc1 | 110% | 86.6% | 135% | 98.6% | 105% | 97.8 | 104 | 106% | 93.4% | 101 | 93.4 | 110% | 90.8 | 96.4 | 92.2 | 99.1% | 82.4 | 87.8% | 108 | – |
| Cc1ccc2c(c1)n([O-])c1cc(Cl)ccc1[n+]2=O | 101% | 78.8% | 97.8% | 80.9% | 107% | 108 | 109 | 107% | 97.1% | 99 | 119 | 112% | – | 110 | 93.6 | – | 89 | 129% | 133 | 91.3 |
| COc1cc(NCCCCN=C(N)NC(N)=NC(C)C)c2ncccc2c1 | 127% | 39.1% | -2.65% (active) | 21.3% | 154% | 54.1 | 113 | 78.1% | 25.2% | 92.4 | 122 | 53.9% | 55.9 | 50 | 22.9 | 17% | 77 | 46.6% | 86.4 | – |
| CCN(CC)CC#CCOC(=O)[C@]1(C)CCC[C@@]2(C)[C@H]1CC(C=O)=C1C=C(C(C)C)CC[C@@H]12 | 90.1% | 20.7% | 82.3% | 76% | 61.2% | 75.8 | 71.8 | 49.1% | 85.4% | 56.4 | 40.9 | 9.02% (active) | 77.1 | 57.2 | 45.4 | 42.8% | 68.9 | 73.2% | 87.4 | – |
| CCN(CC)CCCC(C)Nc1ccnc2c(OC)cccc12 (stereo unspecified) | 120% | 121% | 142% | 107% | 135% | 124 | 109 | 116% | 113% | 108 | 120 | 107% | 113 | 102 | 104 | 111% | 114 | 107% | 119 | – |
| COC1=CC(=O)C(OC)=C(OC)C1=O | 106% | 63.9% | 92.1% | 86% | 111% | 94.3 | 99.3 | 90.7% | 107% | 93.2 | 102 | 107% | – | 100 | 98.1 | – | 87.5 | 84.6% | 98.6 | 90.1 |
| CCOC(=O)c1cnc2ccc(Br)cc2c1Nc1cccc(S(=O)(=O)NC)c1 | 103% | 100% | 99.1% | 95.4% | 99.5% | 94.9 | 94.2 | 98.2% | 114% | 114 | 80.5 | 101% | 100 | 109 | 102 | 96.6% | 96.9 | 93.6% | 122 | – |
| COc1cc(NCCCCCN=C(N)NC(N)=NC(C)C)c2ncccc2c1 | 104% | 26.1% | -19.2% (active) | 22% | 131% | 29 | 98.3 | 44.9% | -8.06% (active) | 67.7 | 110 | 54.2% | 33.2 | 20.5 | 32.8 | 5.87% (active) | 36.8 | 9.91% (active) | 60.1 | – |
| CCOC(=O)c1cnc2ccc(OC)cc2c1Nc1cccc(S(=O)(=O)NC)c1 | 102% | 92.8% | 105% | 100% | -4.54% (active) | 86.2 | 54.7 | 50.1% | 112% | 115 | 82.3 | 112% | 89 | 71.6 | 95.3 | 100% | 103 | 99.1% | 85.9 | – |
| COc1ccc(CCN2CC=Cn3c2nc2ccccc2c3=O)cc1 | 7.97% (active) | 10.8% | 63.2% | 18.8% | 36.7% | 35.7 | 17.2 | -34.1% (active) | 80.3% | 16.4 | 15.9 | 12.9% | – | 27.6 | 34.1 | – | 31.8 | 14.1% | 78.7 | 37.1 |
